IL1B secr inh = qHTS for Inhibitors of Inflammasome Signaling: IL-1-beta AlphaLISA Primary Screen; 360,000 compounds, 4.7% hits; THP-1 LPS/ATP IL-1B secretion, AlphaLISA, 16 h; active compounds read low; AID 743279, 2014; activity change, % at 57.5 µM; in the data active = activity change below about -50%; inconclusive = mostly about -30% to -49%
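THP-1 cells pretreated 1 hr with compounds (up to 57.5 uM final), then stimulated with LPS (250 ng/mL final) plus ATP (1.25 mM final); secreted IL-1B measured by AlphaLISA after 16 hr, decreased signal indicating inhibition.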
TDP1 cell CPT = qHTS for Inhibitors of human tyrosyl-DNA phosphodiesterase 1 (TDP1): qHTS in cells in presence of CPT; chicken DT40 Tdp1-/-;hTDP1 cells + 20 nM CPT, ATP luminescence, 48 h; Potency, µM (titrated, usually from 46.2 µM), usual class: inhibitors; 420,000 compounds, 12% hits; AID 686979, 2013; note: nearly all actives have a fitted effect of over 55% in size
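Cell growth measured by CellTiter-Glo luminescence after a minimum 48 h, 37 C compound exposure with 20 nM CPT in Tdp1-knockout DT40 cells stably expressing hTDP1, seeded 400/well; qHTS titration format.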
ELG1 repair inh = qHTS screen for small molecules that inhibit ELG1-dependent DNA repair in human embryonic kidney (HEK293T) cells expressing luciferase-tagged ELG1 | HEK293T ELG1-luciferase reporter, luminescence, 16 h; DNA damage induced by 5-fluorouridine | Potency, µM (top dose mostly 46.1 µM), actives largely listed as inhibitors | 330,000 compounds, 2.3% hits; note: nearly all actives have a fitted effect of over 55% in size
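Overnight (16 hr) co-exposure of 2,000 cells/well to 5-fluorouridine and compound at 37 °C preceded detection. Luciferase was quantified via ONE-Glo luminescence; loss of signal denotes inhibition.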
HT1080 IDH1KD tx = qHTS for induction of synthetic lethality in tumor cells producing 2HG: qHTS for the HT-1080-IDH1KD cell line | HT-1080 IDH1 knockdown viability, ATP luminescence, 48 h | Potency, µM (doses to about 46.1 µM), hits mostly cytotoxic | 360,000 compounds, 2% hits
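In this qHTS, HT-1080 cells depleted of IDH1 are exposed for 48 h at 37 °C to compound titrations. Toxicity is scored from CellTiter-Glo luminescence, with DMSO as full viability and medium alone as none.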
HT1080NT lethal = qHTS for induction of synthetic lethality in tumor cells producing 2HG: qHTS for the HT-1080-NT fibrosarcoma cell line; HT-1080-NT fibrosarcoma viability, CellTiter-Glo ATP luminescence, 48 h; Potency, µM (titrated, usually from 46.1 µM), hits mostly cytotoxic; 360,000 compounds, 1.6% hits; AID 686970, 2013;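 note: NT is the 2HG producing partner of a matched IDH1 knockdown line; nearly all actives have a fitted effect of over 55% in size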
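750 cells/well, RPMI + 5% FBS; 2 h settle, compound pin-transfer, 48 h at 37 degrees C. CellTiter-Glo 10 min RT, luminescence. Normalized to DMSO and media-only wells.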
DT40 TDP1 no CPT = qHTS for Inhibitors of human tyrosyl-DNA phosphodiesterase 1 (TDP1): qHTS in cells in absence of CPT. DT40 Tdp1-/- hTDP1 cells, no CPT, ATP luminescence, 48 h. Potency, µM (highest dose often 46.2 µM), usual class: inhibitors. 420,000 compounds, 15% hits; note: nearly all actives have a fitted effect of over 55% in size
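No-CPT arm: Tdp1-/-;hTDP1 DT40 cells (400/well) plus compounds, incubated ≥48 hr at 37 °C. Readout CellTiter-Glo luminescence.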
Numbers stand for hits; . = inactive; ? = inconclusive; / = no result shown; [ ] = dose if it differs, or a comment. This is a sample that favours compounds with a hit; in the whole collection about 19% have one here. Unless noted, calls come from the whole dose curve; as a rule, active = well fitted curve in the direction sought with a large enough effect; inconclusive = small, poorly fitted or top-dose-only effect, or another doubt; inactive = no such curve, though single readings can be large; an effect the other way counts as inactive or inconclusive.

SMILES	IL1B secr inh	TDP1 cell CPT	ELG1 repair inh	HT1080 IDH1KD tx	HT1080NT lethal	DT40 TDP1 no CPT
Cc1cc(C)cc(NC(=O)c2nnn(Cc3cc(C)ccc3C)c2N)c1	.	21µM	.	?	.	?
CCSc1ncc(Cl)c(C(=O)Nc2ccc(S(=O)(=O)Nc3onc(C)c3C)cc2)n1	.	.	.	.	.	.
Cc1nnc(SCC(=O)N2c3ccccc3C(C)(c3ccccc3)CC2(C)C)s1 (stereo not given)	-76	16µM	.	.	.	12µM
Cc1ccc(C(=O)CSc2ncnc3sc4c(c23)CCCC4)cc1	.	?	.	.	.	21µM
Cc1cccc(-n2cnc3cc(C(=O)NC4CCCCCC4)ccc32)c1	/	3.3µM	/	/	/	4.6µM
CCN1CCCc2cc(CN(CCN3CCOCC3)C(=S)Nc3cccc(C)c3)ccc21	?	16µM	.	.	.	?
CCCN1Cc2cccc(C(=O)Nc3ccc(OC)c(OC)c3)c2C1=O	.	.	/	?	.	.
CC(=O)N1CCN(c2ccc(NC(=O)c3ccco3)cc2Cl)CC1	.	.	?	.	.	.
COc1ccc(C(CCN2CCOCC2)c2c(OC)cc(OC)c3c(-c4ccccc4)cc(=O)oc23)cc1 (stereo not given)	?	6.5µM	.	?	.	8.2µM
COc1cc(C)nc(N2CCCC(C(=O)Nc3cccc(Cl)c3C)C2)n1 (stereo not given)	.	23µM	.	.	.	?
CCN(CC)C(=O)CSc1nc2c(sc(=S)n2-c2ccccc2)c(=O)n1-c1ccccc1OC	.	9.2µM	?	.	.	?
COc1ccc(F)c(CN2CCC3(CCC(CNC(=O)c4cc(C)nn4C)O3)CC2)c1 (stereo not given)	/	?	/	/	/	15µM
CSc1nc(NCC(C)C)c2c3c(sc2n1)CN(C)CC3	.	21µM	.	?	.	?
CCC1(c2ccc(OC)cc2)NC(=O)N(CC(=O)NC2CCCCC2C)C1=O (stereo not given)	.	?	.	.	.	.
O=[N+]([O-])c1ccc(N2CCN(c3nc(-c4ccc(Cl)cc4)cs3)CC2)cc1	.	?	?	.	.	12µM
CN1CCN(c2ncc3nc(CCc4ccccc4)c(=O)n(C)c3n2)CC1	/	23µM	/	/	/	?
CC(NC(=O)CCCN1C(=O)CCn2nc(-c3cn(C)c4ccccc34)cc21)c1ccccc1 (stereo not given)	/	?	/	/	/	23µM
Cc1c(Cl)cccc1NC(=O)C(=O)NCC(c1cccnc1)N1CCN(c2ccccc2)CC1 (stereo not given)	/	16µM	/	/	/	21µM
O=C(CS(=O)(=O)c1nc(-c2ccc(Cl)cc2)cn1-c1ccccc1)Nc1ccc(F)cc1F	/	18µM	/	/	/	?
CC(C)(C)C1CCc2c(sc(NC(=O)CSc3ncn[nH]3)c2C#N)C1 (stereo not given)	?	?	?	11µM	11µM	?
COc1cc(NC(=O)C(C)(C)C)c(C(=O)OCC(=O)Nc2cc(C)on2)cc1OC	.	.	/	.	.	.
CCc1ccc(OCC(=O)NC(NC(=S)Nc2ccccc2C)C(Cl)(Cl)Cl)cc1 (stereo not given)	.	?	.	?	16µM	?
c1ccc(-c2noc(-c3ccno3)n2)nc1	.	.	?	.	.	.
Cn1c2ccc(F)cc2c2nnc(SCC(=O)Nc3cccc(O)c3)nc21	-71	.	.	?	.	?
CCNC(=O)c1cnc2sc(N3CCC(C)CC3)nn2c1=O	/	.	/	/	/	.
SMILES	IL1B secr inh	TDP1 cell CPT	ELG1 repair inh	HT1080 IDH1KD tx	HT1080NT lethal	DT40 TDP1 no CPT
COCCNc1nc2cc(-c3cccc(C(F)(F)F)c3)sc2c(=O)n1C	.	?	/	.	.	.
O=C(CN(c1ccc(Br)cc1)S(=O)(=O)c1ccc(Cl)c([N+](=O)[O-])c1)NCC1CCCO1 (stereo not given)	-98	16µM	/	?	?	?
COc1ccccc1N1CCN(C(=O)c2cc(-c3ccc(Cl)cc3)on2)CC1	.	22µM	.	.	.	?
CC(C)C1NCCc2c1sc1ccccc21 (stereo not given)	-50	.	/	.	.	?
CCCCNC(=O)Cn1c(SCc2cccc(C)c2)nc2ccncc21	/	.	/	/	/	.
COC(=O)c1ccccc1NC(=O)CN1CCC(NC(=O)c2ccc(C)cc2)CC1	.	?	16µM	.	.	26µM
O=C1c2[nH]nc(-c3ccccc3O)c2C(c2ccc(F)cc2)N1Cc1ccco1 (stereo not given)	.	18µM	.	?	?	16µM
C[C@@H]1CN([C@H](C)CO)C(=O)CCCn2cc(nn2)CO[C@H]1CN(C)S(=O)(=O)c1ccc(C#N)cc1	.	.	/	.	.	.
CCN(CC)CC(=O)Nc1ccc(-c2nc3cc(NC(=O)CN(CC)CC)ccc3o2)cc1	.	21µM	?	.	.	18µM
COCCNC(=O)COc1ccc(C)cc1C(=O)c1cc(C#N)c(=O)n(C2CC2)c1	.	.	.	.	.	.
CC(=O)N1c2ccc(S(=O)(=O)N(C)CC(=O)NCc3ccccc3)cc2CC1C (stereo not given)	.	.	.	.	.	.
CC1CCN(C(=O)COC(=O)c2ccc3c(c2)C(=O)N(Cc2ccco2)C3=O)CC1	.	.	.	.	.	.
O=C1CN(N=Cc2ccco2)C(=O)N1	.	.	/	.	.	.
CCOC(=O)c1cc2c(=O)n3ccccc3nc2n(CC2CCCO2)c1=NC(=O)c1ccccc1C (stereo not given)	/	.	/	/	/	.
CCNC(=S)N/N=C/c1ccc(OCC(=O)Nc2ccc(C)cc2)cc1	.	?	?	10µM	5.62µM	.
CCOc1cccc2cc(C(=O)NC(C)c3ccccc3)c(=N)oc12 (stereo not given)	.	?	.	.	.	26µM
Cc1c(-n2cc(C(=O)c3ccccc3O)cc(C#N)c2=O)c(=O)n(-c2ccccc2)n1C	.	.	?	.	.	.
Cc1ccc2oc(C(Cl)(Cl)Cl)cc(=O)c2c1	-100	4.6µM	.	?	10µM	5.8µM
COc1ccc(NC(=O)Cn2nc(SC)c(S(=O)(=O)c3ccc(C)cc3)c2N)cc1OC	/	.	/	/	/	.

High-throughput results (PubChem)
